Assay results: PubChem BioAssay AID1159580 (chemical genetic matrix, 2015)
In all, about 5,500 compounds went through this assay and about 2,000 (36%) were called active. Not shown: some 18% with an inconclusive outcome. Cut-off read from the data, not from the text of the source: active = normalized growth mostly below about 0.91 (no sharp cut-off); inconclusive = no clear call, values can overlap the other calls; inactive = mostly above about 0.92. This is one part of the list.

Test: chemical genetic growth profiling, strain panel (AID 1159580);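 note: tested at 20 µM; growth read once vehicle control cultures reached saturation at 30 °C; 1 = growth at the plate median or of vehicle wells; lower values mean less growth of the strain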
Settings: S. cerevisiae deletion strains, growth OD

Measured: normalized growth

Nc1ccc(N=Nc2ccc(S(N)(=O)=O)cc2)c2ccccc12
inactive: locus YAL013W, strain DEP1, hits give low values 0.999 | locus YBR229C, strain ROT2, hits give low values 1 | locus YCL061C, strain MRC1, hits give low values 0.998 | locus YDL101C, strain DUN1, hits give low values 0.98 | locus YDR150W, strain NUM1, hits give low values 0.906 | locus YEL061C, strain CIN8, hits give low values 0.989 | locus YGR078C, strain PAC10, hits give low values 1 | locus YGR229C, strain SMI1, hits give low values 1 | locus YHR030C, strain SLT2, hits give low values 1.04 | locus YHR087W, strain rtc3, hits give low values 0.995 | locus YJL187C, strain SWE1, hits give low values 1.01 | locus YJR043C, strain POL32, hits give low values 1 | locus YJR075W, strain HOC1, hits give low values 1.02 | locus YLR039C, strain RIC1, hits give low values 0.983 | locus YLR058C, strain SHM2 (second series), hits give low values 1.01 | locus YLR085C, strain ARP6, hits give low values 1.03 | locus YLR262C, strain YPT6, hits give low values 1 | locus YML094W, strain GIM5, hits give low values 0.986 | locus YMR219W, strain ESC1, hits give low values 0.994 | locus YMR263W, strain SAP30, hits give low values 0.916 | locus YNL153C, strain GIM3, hits give low values 1 | locus YNL298W, strain CLA4 (second series), hits give low values 0.982 | locus YNL322C, strain KRE1, hits give low values 0.997 | locus YNR030W, strain Alg12, hits give low values 1.01 | locus YPL055C, strain LGE1, hits give low values 0.893 | locus YPL241C, strain CIN2, hits give low values 1 | locus YPR135W, strain CTF4, hits give low values 1.06
